Laboratory results published in PubChem BioAssay (NCI).
About 83,000 compounds went through this panel and 20% of them were active in at least one assay; those are over-represented in the sample as a whole.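 Cell lines were cultured in 96-well plates, exposed to a single compound concentration, and assessed for percent growth 48 hours later.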 Unmarked numbers belong to inactive results. The source made the active and inactive calls. The calls were made as follows: active = growth percent below 10; inactive = the rest.

Experiments:
Experiment in all cases: NCI-60 one-dose screen, 48 h (100 = growth as untreated, 0 = no growth, -100 = all killed)
Conditions in all cases: 10 µM unless noted
[1] = tested on: SK-MEL-2 melanoma
[2] = tested on: EKVX NSCLC
[3] = tested on: SN12C renal
[4] = tested on: UO-31 renal
[5] = tested on: TK-10 renal
[6] = tested on: ACHN renal
[7] = tested on: CAKI-1 renal
[8] = tested on: A498 renal
[9] = tested on: CCRF-CEM leukemia
[10] = tested on: MOLT-4 leukemia

SMILES | growth [1] | growth [2] | growth [3] | growth [4] | growth [5] | growth [6] | growth [7] | growth [8] | growth [9] | growth [10]
CSc1nc(N)c(CNC(C)c2ccccc2)c(=O)n1C (centres undefined) | 98.9% | 100% | 101% | 80.5% | 120% | 97.9% | 107% | 102% | 106% | 93.1%
N#Cc1c(N)nc2c(nnn2-c2cccc(C(F)(F)F)c2)c1N | 91.2% | 29.1% | 87.7% | 58.2% | 90.2% | 87.7% | 77.2% | 97.7% | 87.9% | 75.8%
Oc1ccccc1-c1nc2ccccn2c1NCCN1CCOCC1 | 106% | 102% | 97.1% | 89.9% | 94.8% | 95.3% | 86.9% | 89.5% | 94.3% | 97.5%
NC(N)=N/N=C/c1ccc(Br)cc1 | 77.8% | 62.4% | 62.1% | 47.4% | 13.9% | 44.5% | 27.1% | 44.8% | 32.6% | 38.9%
O=C(O)c1ccccc1C(=O)Nc1ccc(Cl)cc1 | 102% | 96.2% | 102% | 84.6% | 93.3% | 94.9% | 74.1% | 108% | 110% | 71.2%
Cc1cc(=O)[nH]c(N/N=C/c2cc(Br)ccc2O)n1 | 26.9% | 9.68% (active) | 48.1% | -3.92% (active) | 45% | 14.5% | -5.73% (active) | 42.2% | 22.8% | 15.3%
NC(N)=N/N=C(/c1ccccc1)c1ccccc1F | 70.5% | 60% | 37.1% | 44% | 64.9% | 41% | 35.7% | 44.9% | -2.22% (active) | 22.4%
CN1CCN(C(=O)[C@]23CCC(C)(C)C[C@@H]2C2=CC[C@@H]4[C@@]5(C)Cc6c([nH]c7ccccc67)C(C)(C)[C@@H]5CC[C@@]4(C)[C@]2(C)CC3)CC1 | 95.1% | 77% | 88.1% | 57.7% | 92.4% | 86.9% | 55.2% | 96.5% | 71% | 63%
CCn1c(Sc2nnc(NC(C)=O)s2)nc2c1c(=O)n(C)c(=O)n2C | 103% | 88.3% | 94% | 83.5% | 103% | 95.5% | 93.7% |  | 112% | 
NS(=O)(=O)Oc1ccc(NC(=O)C23CC4CC(CC(C4)C2)C3)cc1Cl | 99.9% | 93% | 90.6% | 63.4% | 100% | 96.1% | 89% |  | 73.6% | 82.3%
CC(=O)Nc1ccc(-c2cc3c(NCc4ccc(F)cc4)ncnc3s2)cc1 | 95.4% | 67.5% | 72.6% | 62.2% | 70.5% | 65.5% | 61.6% | 61.9% | 96.3% | 95.3%
O=C1Nc2ccccc2/C1=N/N=C/c1ccsc1 | 107% | 90.9% | 95.3% | 74.8% | 137% | 102% | 92% |  | 101% | 
COc1ccc(-c2cc(-c3ccc(Nc4nc(Nc5ccccc5)nc(Nc5ccc(Cl)cc5)n4)cc3)nc(N)c2C#N)cc1 | -33% (active) | 18.7% | 25.7% | -71.5% (active) | -86.6% (active) | -82.2% (active) | -20.4% (active) |  | 3.41% (active) | 2.08% (active)
